Experimental data: PubChem BioAssay (NCI)
About 79,000 compounds went through this panel and 15% of them were active in at least one assay; those are over-represented in the sample as a whole. The source made the active and inactive calls. No stated cut-off is given here; in the data, active means growth inhibition above about 70%; inactive means the rest.

Assay: NCI Yeast Anticancer Drug Screen. Data for the mlh1 rad18 strain (AID 175)
Details: S. cerevisiae mlh1 rad18 strain growth inhibition; at 5.0 µM (retest, dose inferred, filed as 0.5); stronger effect = higher value
Outline: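 Inhibition values reflect reduced growth of mutant yeast versus vehicle-treated controls following compound exposure; the mutations affect DNA damage repair.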

SMILES | growth inhibition
CCCCC#C[I+]c1ccccc1 | 65% (inactive)
CCOC(=O)C1C(c2cccc(OC)c2O)c2cc3c(cc2OC1(C)N1CCCC1)OCO3 (stereo not drawn) | -4% (inactive)
Nc1ncnc2nn(C3OC(CO)C(O)C3O)nc12 (stereo not drawn) | 4% (inactive)
Nc1nc(-c2ccc3c(c2)Sc2ccccc2O3)cs1 | 57% (inactive)
O=C1C=CC(Nc2cccc([N+](=O)[O-])c2)C1Nc1cccc([N+](=O)[O-])c1 (stereo not drawn) | -29% (inactive)
O=C(CC(=O)c1ccccc1)CC(=O)c1ccccc1 | 38% (inactive)
Fc1ccc(CSC(=S)Nc2ccc(Br)cc2)cc1 | 21% (inactive)
Cc1cc([N+](=O)[O-])c2nnnn2c1 | 7% (inactive)
CN(c1ccc(C(N)=O)cc1)c1c(O)c2ccccc2[nH]c1=O | 0% (inactive)
O=C(/C=C\c1cccc2ccccc12)c1ccccn1 | 9% (inactive)
COc1ccc2c(c1)CCc1c(CO)c(COC(=O)NC(C)C)n(C)c1-2 | 59% (inactive)
O=C1CC(O)CC(=O)C1=C(O)CCCCCCCCCCc1ccccc1 (stereo not drawn) | 40% (inactive)
CC1CCN(CCCOC(=O)c2ccccc2)CC1 | 52% (inactive)
Cc1ccc(S(=O)(=O)OC2COC3C(OS(=O)(=O)c4ccc(C)cc4)COC23)cc1 (stereo not drawn) | -39% (inactive)
Cc1nn(C(=S)S)c(C)c1N=Nc1cccc(F)c1 | -1% (inactive)
O=C1C(=Cc2ccccc2O)N=C(c2ccccc2)N1n1c(-c2ccccc2)nc2ccccc2c1=O | 11% (inactive)
O=C1/C(=C/c2ccccc2)CNC/C1=C\c1ccccc1 | -4% (inactive)
Cc1cc(Br)c(P(=O)(O)O)cc1[N+](=O)[O-] | 3% (inactive)
Oc1cc(Cc2ccccc2)c(Cc2ccccc2)cc1O | -43% (inactive)
O=S1(=O)CCN(c2ccccc2CC(c2c[nH]c3ccccc23)c2c[nH]c3ccccc23)CC1 | 34% (inactive)

SMILES | growth inhibition
CCCCCC(O)C(C)CO (stereo not drawn) | -1% (inactive)
Cc1cc(=O)c2cc(N=Cc3ccc([N+](=O)[O-])o3)ccc2o1 | 10% (inactive)
CN(C)C(=S)/N=c1\ssc(=S)n1Cc1ccco1 | -2% (inactive)
O=[N+]([O-])c1ccc2nc(Nc3ccccc3)c(Nc3ccccc3)nc2c1 | -6% (inactive)
CC(=O)NC(CCC(=O)O)C(=O)O.[NH-]C1CCCCC1[NH-].[Pt+2] (stereo not drawn) | 96% (active)
CC(=O)Oc1c2c(c(C)c3ccccc13)C(=O)c1cccnc1C2=O | 3% (inactive)
C=C1C(=O)OC2C(C)C3C=CC(=O)[C@@]3(C)C(OC(=O)/C(C)=C/C)C1[C@@H]2OC(C)=O (stereo partly drawn) | 16% (inactive)
O=C(O)/C=C/c1ccc2c(c1)CC1(Cc3ccccc3C1)C2 | 67% (inactive)
C(=C\c1ccc(-[n+]2nc(-c3ccccc3)nn2-c2ccccc2)cc1)/c1ccccc1 | 95% (active)
O=CC(O)C(O)C(O)C(O)C(=O)NCCCCCCCCCCCCNC(=O)C(O)C(O)C(O)C(O)C=O (stereo not drawn) | 20% (inactive)
CCCCCCCCCCN(CCCCCCCCCC)CC(O)c1cc(-c2ccccc2)nc2ccccc12 (stereo not drawn) | 4% (inactive)
CC1(C)C(=O)C(C(Cl)(Cl)Cl)=C(Cl)C(=O)C1(Cl)Cl | 42% (inactive)
Cc1cccc2c1CC1(C2)Cc2c(C)cccc2C1=O (stereo not drawn) | -11% (inactive)
Oc1c(Cl)cc(C(c2cc(Cl)c(O)c(Cl)c2)C(c2cc(Cl)c(O)c(Cl)c2)c2cc(Cl)c(O)c(Cl)c2)cc1Cl | 99% (active)
Cc1ccc(S(=O)(=O)NC(Cc2ccccc2)C(=O)CCl)cc1 (stereo not drawn) | 86% (active)
CCOC(=O)/C(C#N)=C/c1coc2cc(C)cc(C)c2c1=O | 15% (inactive)
CN(C)/N=C\C1CC=CCC1 (stereo not drawn) | -141% (inactive)
NCC(=O)N/N=C/c1ccc([N+](=O)[O-])o1 | 8% (inactive)
CCc1cc(CC)c(-c2ccco2)c(COC(=O)NC)c1 | -1% (inactive)

Same assay, conditions: S. cerevisiae mlh1 rad18 strain growth inhibition; at 50.0 µM (retest, dose inferred, filed as 5.0); stronger effect = higher value

SMILES | growth inhibition
CCCCC#C[I+]c1ccccc1 | 65% (inactive)
CCOC(=O)C1C(c2cccc(OC)c2O)c2cc3c(cc2OC1(C)N1CCCC1)OCO3 (stereo not drawn) | 27% (inactive)
Nc1ncnc2nn(C3OC(CO)C(O)C3O)nc12 (stereo not drawn) | 0% (inactive)
Nc1nc(-c2ccc3c(c2)Sc2ccccc2O3)cs1 | 99% (active)
O=C1C=CC(Nc2cccc([N+](=O)[O-])c2)C1Nc1cccc([N+](=O)[O-])c1 (stereo not drawn) | -19% (inactive)
O=C(CC(=O)c1ccccc1)CC(=O)c1ccccc1 | 95% (active)
Fc1ccc(CSC(=S)Nc2ccc(Br)cc2)cc1 | 99% (active)
Cc1cc([N+](=O)[O-])c2nnnn2c1 | 65% (inactive)
CN(c1ccc(C(N)=O)cc1)c1c(O)c2ccccc2[nH]c1=O | 63% (inactive)
O=C(/C=C\c1cccc2ccccc12)c1ccccn1 | 99% (active)
COc1ccc2c(c1)CCc1c(CO)c(COC(=O)NC(C)C)n(C)c1-2 | 93% (active)
O=C1CC(O)CC(=O)C1=C(O)CCCCCCCCCCc1ccccc1 (stereo not drawn) | 62% (inactive)
CC1CCN(CCCOC(=O)c2ccccc2)CC1 | 74% (active)
Cc1ccc(S(=O)(=O)OC2COC3C(OS(=O)(=O)c4ccc(C)cc4)COC23)cc1 (stereo not drawn) | -63% (inactive)
Cc1nn(C(=S)S)c(C)c1N=Nc1cccc(F)c1 | 21% (inactive)
O=C1C(=Cc2ccccc2O)N=C(c2ccccc2)N1n1c(-c2ccccc2)nc2ccccc2c1=O | 39% (inactive)
O=C1/C(=C/c2ccccc2)CNC/C1=C\c1ccccc1 | 98% (active)
Cc1cc(Br)c(P(=O)(O)O)cc1[N+](=O)[O-] | -4% (inactive)
Oc1cc(Cc2ccccc2)c(Cc2ccccc2)cc1O | 96% (active)
O=S1(=O)CCN(c2ccccc2CC(c2c[nH]c3ccccc23)c2c[nH]c3ccccc23)CC1 | 94% (active)

SMILES | growth inhibition
CCCCCC(O)C(C)CO (stereo not drawn) | -1% (inactive)
Cc1cc(=O)c2cc(N=Cc3ccc([N+](=O)[O-])o3)ccc2o1 | 49% (inactive)
CN(C)C(=S)/N=c1\ssc(=S)n1Cc1ccco1 | -9% (inactive)
O=[N+]([O-])c1ccc2nc(Nc3ccccc3)c(Nc3ccccc3)nc2c1 | 93% (active)
CC(=O)NC(CCC(=O)O)C(=O)O.[NH-]C1CCCCC1[NH-].[Pt+2] (stereo not drawn) | 99% (active)
CC(=O)Oc1c2c(c(C)c3ccccc13)C(=O)c1cccnc1C2=O | 2% (inactive)
C=C1C(=O)OC2C(C)C3C=CC(=O)[C@@]3(C)C(OC(=O)/C(C)=C/C)C1[C@@H]2OC(C)=O (stereo partly drawn) | 94% (active)
O=C(O)/C=C/c1ccc2c(c1)CC1(Cc3ccccc3C1)C2 | 88% (active)
C(=C\c1ccc(-[n+]2nc(-c3ccccc3)nn2-c2ccccc2)cc1)/c1ccccc1 | 99% (active)
O=CC(O)C(O)C(O)C(O)C(=O)NCCCCCCCCCCCCNC(=O)C(O)C(O)C(O)C(O)C=O (stereo not drawn) | 23% (inactive)
CCCCCCCCCCN(CCCCCCCCCC)CC(O)c1cc(-c2ccccc2)nc2ccccc12 (stereo not drawn) | 57% (inactive)
CC1(C)C(=O)C(C(Cl)(Cl)Cl)=C(Cl)C(=O)C1(Cl)Cl | 97% (active)
Cc1cccc2c1CC1(C2)Cc2c(C)cccc2C1=O (stereo not drawn) | 52% (inactive)
Oc1c(Cl)cc(C(c2cc(Cl)c(O)c(Cl)c2)C(c2cc(Cl)c(O)c(Cl)c2)c2cc(Cl)c(O)c(Cl)c2)cc1Cl | 98% (active)
Cc1ccc(S(=O)(=O)NC(Cc2ccccc2)C(=O)CCl)cc1 (stereo not drawn) | 98% (active)
CCOC(=O)/C(C#N)=C/c1coc2cc(C)cc(C)c2c1=O | 98% (active)
CN(C)/N=C\C1CC=CCC1 (stereo not drawn) | -120% (inactive)
NCC(=O)N/N=C/c1ccc([N+](=O)[O-])o1 | 30% (inactive)
CCc1cc(CC)c(-c2ccco2)c(COC(=O)NC)c1 | 86% (active)
